The source of these data is PubChem BioAssay.

The source made the active and inactive calls.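 Rule for the calls: active = compound raises insulin release from rat beta cells at 5 mM glucose, no numeric limit stated; inactive = the rest.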
Note: reference of the scale not given here.

A short description of one experiment: stimulators of nuclear beta-catenin in C2C12, primary screen, imaging, WNT3A-conditioned medium, mouse C2C12, NPC library (AID 1117326). Conditions: stimulation, at 2 µM, stronger effect = higher value.
Compound `COCCCOc1ccnc(CS(=O)c2nc3ccccc3[nH]2)c1C` (stereo not given) had a nuclear beta-catenin stimulation of 9.8%.
Still for that read-out and setting: as for `N=c1nc(N2CCCCC2)cc(N)n1O`, the figure is 8.6%; as for `Cc1ccc(-n2nc(C(C)(C)C)cc2NC(=O)Nc2ccc(OCCN3CCOCC3)c3ccccc23)cc1`, 7%; as for `CC(C)CCCC(C)NCCC(C)C` (stereo not given), 2.7%.
Same read-out and setting: next, `COc1ccccc1N1CCN(CCCCNC(=O)c2ccc(-c3ccc(C(C)=O)cc3)cc2)CC1`: 9.2%; `CCCC(CCC)C(=O)O`: 8.9%.
On to `C[C@@H](C1=C(CCN(C)C)Cc2ccccc21)c1ccccn1`, for which the nuclear beta-catenin stimulation amounted to 8.1%.
On the same count and under the same terms, next, `Cc1cc(-n2nc3ccc(Cl)cc3n2)c(O)c(C(C)(C)C)c1`: 10.1%; `CCO[C@H](Cc1ccc(OCCc2ccc(OS(C)(=O)=O)cc2)cc1)C(=O)O`: 7.6%.
As to `COc1ccc2c(c1)C(=O)N(CCc1ccc(S(=O)(=O)NC(=O)NC3CCCCC3)cc1)C(=O)C2(C)C`, the nuclear beta-catenin stimulation worked out at 10.6%.
Still for that read-out and setting: as for `CC12CCC(CC1)C(C)(C)O2`, the figure is 17.2%.
Still for that read-out and setting: as for `CCN(CC)CCOc1ccc(Cc2ccccc2)cc1`, the figure is 14.6%.
On the same count and under the same terms, as for `NC(=O)c1cccnc1`, the figure is 7.7%; as for `COCCOCC(OC)OC`, 10.8%; as for `CN1C(=O)CC[C@H]1c1cccnc1`, 5.5%.
As for `CC(C)OC(=O)C(C)(C)Oc1ccc(C(=O)c2ccc(Cl)cc2)cc1`, the nuclear beta-catenin stimulation was 6.9%.
On the same count and under the same terms, as for `O=C(O)C1CCC1`, the figure is 6.2%; as for `Oc1ccc(O)cc1`, 14.4%.

A short description of another experiment: stimulators of insulin release from INS-1E, primary screen, cell-based, 5 mM glucose, NPC library (AID 1117329). Conditions: rat INS-1E insulin secretion, at 10 µM, stronger effect = higher value.
Regarding `CC(C)NCC(O)COc1cccc2[nH]ccc12` (stereo not given), the insulin secretion stimulation was 0.3% (inactive).
Same read-out and setting: as for `CCn1cc(C(=O)O)c(=O)c2ccc(C)nc21`, the figure is -1.7% (inactive).
Same read-out and setting: as for `CN(C)C(=O)C(CCN1CCC(O)(c2ccc(Cl)cc2)CC1)(c1ccccc1)c1ccccc1`, the figure is 1.9% (inactive).
Same read-out and setting: as for `Cc1cc(NS(=O)(=O)c2ccc(N)cc2)no1`, the figure is -2.1% (inactive).
Turning to `CC(C)(C)NC(=O)[C@@H]1C[C@@H]2CCCC[C@H]2CN1C[C@@H](O)[C@H](Cc1ccccc1)NC(=O)[C@H](CC(N)=O)NC(=O)c1ccc2ccccc2n1`, the insulin secretion stimulation was 1.9% (inactive).
Still for that read-out and setting: as for `O=C1CN(/N=C/c2ccc([N+](=O)[O-])o2)C(=O)N1`, the figure is -2.7% (inactive); as for `COc1cc(Cc2cnc(N)nc2N)cc(OC)c1OC`, -1.7% (inactive).
Same read-out and setting: next, `COC(=O)C1=C(C)NC(C)=C(C(=O)OCCN(C)Cc2ccccc2)C1c1cccc([N+](=O)[O-])c1` (stereo not given): 2.9% (inactive); `O=C(CCCN1CCC(O)(c2ccc(Cl)cc2)CC1)c1ccc(F)cc1`: 10.8% (inactive).
Same read-out and setting: as for `C[C@@H](c1ncncc1F)C(O)(Cn1cncn1)c1ccc(F)cc1F` (stereo not given in full), the figure is 3.8% (inactive); as for `CC(C)(C)NCC(O)c1ccc(O)c(CO)c1` (stereo not given), 1.1% (inactive); as for `COc1ccc2cc([C@H](C)C(=O)O)ccc2c1`, -0.7% (inactive).
`COc1c2occc2cc2ccc(=O)oc12`: the insulin secretion stimulation was 1.9% (inactive).
As to `CN/C(=C\[N+](=O)[O-])NCCSCc1ccc(CN(C)C)o1`, the insulin secretion stimulation was -1% (inactive).
The same measure, in the same setting: next, `CO[C@]1(NC(=O)CSC(F)F)C(=O)N2C(C(=O)O)=C(CSc3nnnn3CCO)CO[C@H]21`: 0.75% (inactive); `CNCCCN1c2ccccc2CCc2ccccc21`: 15.8% (inactive).
Same read-out and setting: as for `CCCC(=O)Nc1ccc(OCC(O)CNC(C)C)c(C(C)=O)c1` (stereo not given), the figure is 0.7% (inactive); as for `O=C(O)CCc1nc(-c2ccccc2)c(-c2ccccc2)o1`, 1.3% (inactive).
On the same count and under the same terms, as for `CCN(CC)CC(=O)Nc1c(C)cc(C)cc1C`, the figure is -0.3% (inactive).
In the case of `CC(C(=O)O)c1cccc(C(=O)c2ccccc2)c1` (stereo not given), the insulin secretion stimulation is 1.7% (inactive).
The same measure, in the same setting: as for `CN1CCN(C2=Nc3cc(Cl)ccc3Nc3ccccc32)CC1`, the figure is 3.6% (inactive).
The same measure, in the same setting: next, `COC(=O)C1=C(C)NC(C)=C(C(=O)OC)C1c1ccccc1[N+](=O)[O-]`: 11.4% (inactive).
